This note sets out measurements from PubChem BioAssay AID1332 (Southern Research Institute, 2008).

Converted amounts (≈) assume the structure as drawn. Out of some 1,100 compounds screened, about 170 (15%) were called active. The rule behind the calls is not given here. Not all results are given here.

This test is described as follows: Mycobacterium tuberculosis H37Rv growth inhibition, confirmatory dose response, cytotoxicity (AID 1332).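 For CC50: Vero cells exposed to compounds for 72 hours.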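 For IC50: bacteria incubated 7 days before adding Alamar blue readout reagent.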 The settings on record: M. tuberculosis H37Rv growth inhibition; CC50: measured here: Vero cell cytotoxicity; IC50: measured here: IC50 H37Rv replicates.
On to `CN1C(CC(O)c2ccccc2)CCCC1CC(O)c1ccccc1` (centres undefined), for which the IC50 was above 20 µg/mL and the result was inactive.

Take `CC(=O)Oc1ccc(C(c2ccc(OC(C)=O)cc2)c2ccccn2)cc1`: the IC50 was above 20 µg/mL and the call was inactive.

As for `CC(C)(C)NCC(O)COc1cccc2c1CC(O)C(O)C2` (centres undefined), the IC50 is above 20 µg/mL and the molecule was called inactive.

`COc1ccc([C@@H]2CC(=O)c3c(O)cc(O)cc3O2)cc1O`: the IC50 was above 20 µg/mL and the outcome was inactive.

Take `CN(Cc1cnc2nc(N)nc(N)c2n1)c1ccc(C(=O)NC(CCC(=O)O)C(=O)O)cc1` (centres undefined): the CC50 was determined as 0.048 µg/mL (≈ 0.106 µM), the IC50 was above 20 µg/mL and the result was inactive.

As for `O=C1C(CCS(=O)c2ccccc2)C(=O)N(c2ccccc2)N1c1ccccc1` (centres undefined), the IC50 is above 20 µg/mL and the result was inactive.

Consider `NC(N)=NC(N)=NCCc1ccccc1`, for which the IC50 is above 20 µg/mL and the outcome was inactive.

As for `C[C@H]1[C@H]2CC[C@H]3[C@@H]4CC=C5C[C@@H](N(C)C)CC[C@]5(C)[C@H]4CC[C@]23CN1C`, the IC50 is above 20 µg/mL and the molecule was classed as inactive.

As to `CN1C[C@H](C(=O)N[C@]2(C)O[C@@]3(O)[C@@H]4CCCN4C(=O)[C@H](Cc4ccccc4)N3C2=O)CC2c3cccc4[nH]cc(c34)C[C@H]21` (some centres undefined), the IC50 is above 20 µg/mL and the molecule was called inactive.

As to `CC1=C(C(=O)O)N2C(=O)[C@@H](NC(=O)[C@H](N)c3ccc(O)cc3)[C@H]2SC1`, the IC50 was above 20 µg/mL and the outcome was inactive.

Take `COc1cnc(NS(=O)(=O)c2ccc(N)cc2)nc1`: the IC50 is above 20 µg/mL and the molecule was classed as inactive.

In the case of `CN1CCC[C@@H]1CCO[C@](C)(c1ccccc1)c1ccc(Cl)cc1`, the CC50 was above 6 µg/mL, the 50% inhibitory concentration (IC50) was found to be 10.9 µg/mL (≈ 31.7 µM) and the call was active.

As for `O=c1[nH]c(=O)n([C@H]2CC(O)[C@@H](CO)O2)cc1I` (some centres undefined), the IC50 was above 20 µg/mL and the outcome was inactive.

For `NCC1CCC(C(=O)O)CC1` (centres undefined), the IC50 is above 20 µg/mL and the call was inactive.

In the case of `CC[N+](CC)(CC(=O)Nc1c(C)cccc1C)Cc1ccccc1`, the IC50 is above 20 µg/mL and the call was inactive.

For `C[C@@H]1NC(=O)NC1=O`, the IC50 is above 20 µg/mL and the molecule was called inactive.

Turning to `CCn1cc(C(=O)O)c(=O)c2cc3c(cc21)OCO3`, the IC50 was above 20 µg/mL and the outcome was inactive.

In the case of `C[N+](C)(CCOc1ccccc1)Cc1ccccc1`, the IC50 is above 20 µg/mL and the result was inactive.

Take `CC1CCc2cc(F)cc3c(=O)c(C(=O)O)cn1c23` (centres undefined): the IC50 stood at 9.83 µg/mL (≈ 37.6 µM) and the result was active.

For the molecule `CCCc1cc(=O)[nH]c(=S)[nH]1`, the IC50 is above 20 µg/mL and the call was inactive.

As for `CCOC(=O)[C@H](CCc1ccccc1)N[C@@H](C)C(=O)N1C(C(=O)O)C[C@@H]2CCC[C@@H]21` (some centres undefined), the IC50 is above 20 µg/mL and the outcome was inactive.

As for `CC1=CC(=O)C2=C(C)C[C@H](O)[C@@H]3[C@H](OC(=O)[C@H]3C)[C@@H]12`, the half-inhibitory concentration (IC50) was above 20 µg/mL and the result was inactive.

Turning to `C[C@]12CC[C@@H]3c4ccc(O)cc4CC[C@H]3[C@@H]1C[C@@H](O)[C@@H]2O`, the concentration for half-maximal inhibition (IC50) is above 20 µg/mL and the molecule was classed as inactive.

Take `O[C@@H]1[C@@H](O)C=C2CCN3Cc4cc5c(cc4[C@H]1C23)OCO5` (some centres undefined): the CC50 came to 0.806 µg/mL (≈ 2.81 µM), the IC50 was above 20 µg/mL and the molecule was classed as inactive.

As for `C[N+]1(C)CCC[C@H]1C(=O)[O-]`, the IC50 is above 20 µg/mL and the molecule was classed as inactive.

For `CN(C)CCOC(c1ccc(Cl)cc1)c1ccccn1` (centres undefined), the IC50 was above 20 µg/mL and the call was inactive.

As for `COC(=O)[C@@H]1[C@H]2C[C@H]3c4[nH]c5ccccc5c4CCN3C[C@@H]2CC[C@@H]1O`, the IC50 was above 20 µg/mL and the molecule was called inactive.

Regarding `CC(C)(C)C(=O)OCOC(=O)[C@@H]1N2C(=O)[C@@H](NC(=O)[C@H](N)c3ccccc3)[C@H]2SC1(C)C`, the 50% inhibitory concentration (IC50) was above 20 µg/mL and the result was inactive.
